In PubChem BioAssay (NCATS):
Several values for one entry are separate records, joined by “and”; a condition that tells them apart may be missing. Equal entries are not always repeated. Inconclusive results are not listed. Activity calls are given as the source filed them. Calls follow the shape of the dose curve; as a rule, active = well fitted inhibition curve with a large enough effect; inconclusive = small, poorly fitted or top-dose-only effect; inactive = flat fitted curve, though single readings scatter.

Key:
CRL-7250 [1] = assay: Cytotoxic Profiling of Annotated Libraries Using Quantitative High-Throughput Screening (AID 1296008); details: Five cell lines viability, CellTiter-Glo ATP luminescence, 48-72 h; max response: stronger effect = lower value; as to max response: % is scaled to controls: 0 for no effect and ±100 for the full control effect
How it was run: (§1)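 Cytotoxicity was measured as CellTiter-Glo ATP luminescence, read after 10 min at room temperature. Compound treatment of the cells lasted 48 or 72 hr at 37 degrees Celsius in a qHTS format.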

HEK293 = assay: as above; details: Five cell lines viability, CellTiter-Glo ATP luminescence, 48-72 h; max response: stronger effect = lower value
How it was run: as §1

HaCat [2] = assay: as above; details: Five cell lines viability, CellTiter-Glo ATP luminescence, 48-72 h; max response: stronger effect = lower value
How it was run: as §1

KB-3-1 = assay: as above; details: Five cell lines viability, CellTiter-Glo ATP luminescence, 48-72 h; max response: stronger effect = lower value
How it was run: as §1

NIH3T3 [3] = assay: as above; details: Five cell lines viability, CellTiter-Glo ATP luminescence, 48-72 h; max response: stronger effect = lower value
How it was run: as §1

CRL-7250 [4] = assay: qHTS assay to identify novel small-molecules to repurpose for Merkel cell carcinoma treatment (AID 1296009); details: MCC and control cell lines, CellTiter-Glo viability, 72 h; at 44.8 µM (top of the series) unless noted
How it was run: (§2)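 Cell viability measured by CellTiter-Glo following 72 hr compound treatment at 37 degree celsius, with NPC and MIPE libraries tested in 8- and 11-point concentration series.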

HACAT [5] = assay: as above; details: MCC and control cell lines, CellTiter-Glo viability, 72 h; at 44.8 µM (top of the series) unless noted
How it was run: as §2

NIH3T3 [6] = assay: as above; details: MCC and control cell lines, CellTiter-Glo viability, 72 h; at 44.8 µM (top of the series) unless noted
How it was run: as §2

HEK293T = assay: as above; details: MCC and control cell lines, CellTiter-Glo viability, 72 h; at 44.8 µM (top of the series) unless noted
How it was run: as §2

Measured: max response
Also: nearly all actives have a fitted effect of over 60% in size.

C=C[C@H]1CN2CC[C@H]1C[C@@H]2[C@@H](O)c1ccnc2ccccc12
inactive: CRL-7250 [1] -1.31% | HEK293 -22.7% | HaCat [2] 1.51% | KB-3-1 5.41% and -18.8% | NIH3T3 [3] -3.21%

CC(C)[C@@H](CN1CC[C@@](C)(c2cccc(O)c2)[C@@H](C)C1)NC(=O)[C@H]1Cc2ccc(O)cc2CN1
inactive: CRL-7250 [1] | HEK293 -18.6% | HaCat [2] | KB-3-1 4.16% | NIH3T3 [3] | CRL-7250 [4] | HACAT [5] | NIH3T3 [6]

O=C1C[C@@H]2OCC=C3CN4CC[C@]56c7ccccc7N1[C@H]5[C@H]2[C@H]3C[C@H]46
inactive: CRL-7250 [1] | HEK293 -6.49% | HaCat [2] | KB-3-1 -9.91% | KB-3-1 | NIH3T3 [3] 3.86% | CRL-7250 [4] | HACAT [5]

C/C=C(\C)C(=O)OC1CC2C(C)(C)OC(=O)CC(OC(C)=O)C2(C)C2CC(OC(=O)C(C)C)C3(C)C(c4ccoc4)CC4OC43C12C (stereo not given)
inactive: CRL-7250 [1] | HEK293 -0.997% | HaCat [2] | KB-3-1 7.39% | NIH3T3 [3] 0.059% | CRL-7250 [4] inactive [at 17.4 µM] | HACAT [5] inactive [at 17.4 µM]

COc1cc2c(cc1OC)[C@@]13CCN4CC5=CCO[C@H]6CC(=O)N2[C@H]1[C@H]6[C@H]5C[C@H]43
inactive: CRL-7250 [1] -0.912% | HEK293 -25.1% | HaCat [2] -7.03% | KB-3-1 8.18% and 2.14% | NIH3T3 [3] 1.02%

C=C1[C@@H]2CC[C@@]3(C)[C@H](c4ccoc4)OC(=O)C[C@]13O[C@H]1CC(=O)C(C)(C)[C@H](C(OC(C)=O)C(=O)OC)[C@]12C (stereo not given in full)
inactive: CRL-7250 [1] | HEK293 -1.58% | HaCat [2] | KB-3-1 -6.59% | NIH3T3 [3] -2.92% | CRL-7250 [4] inactive [at 17.4 µM] | HACAT [5] inactive [at 17.4 µM]

C[C@H]1C(=O)O[C@H]2[C@H](O)[C@]34C5OC(=O)[C@]3(O[C@@H]3OC(=O)[C@H](O)C34[C@H](C(C)(C)C)[C@H]5O)C12O (stereo not given in full)
inactive: CRL-7250 [1] | HEK293 -8.69% | HaCat [2] | KB-3-1 | NIH3T3 [3] | CRL-7250 [4] inactive [at 17.4 µM] | HACAT [5] inactive [at 17.4 µM] | NIH3T3 [6] inactive [at 17.4 µM]

COc1c(C(C)C)cc2c(c1O)[C@@]1(C(=O)O)CCCC(C)(C)C1CC2 (stereo not given in full)
inactive: CRL-7250 [1] | HEK293 | HaCat [2] 0.977% | KB-3-1 | NIH3T3 [3] 0.972% | CRL-7250 [4] | HEK293T

CC[C@H]1CN2CC[C@H]1C[C@@H]2[C@@H](O)c1ccnc2ccc(OC)cc12
inactive: CRL-7250 [1] | HEK293 | HaCat [2] | KB-3-1 5.11% | NIH3T3 [3] | CRL-7250 [4] | HACAT [5] | HEK293T | NIH3T3 [6]

COc1ccccc1CN[C@H]1C2CCN(CC2)[C@H]1C(c1ccccc1)c1ccccc1
inactive: CRL-7250 [1] | HEK293 -17% | HaCat [2] | KB-3-1 -8.54% | NIH3T3 [3] | CRL-7250 [4] | HACAT [5] | NIH3T3 [6]

O=C(O)c1ccnc2cc(C(OCCN3CCCCC3)c3ccccc3Cl)[nH]c12 (stereo not given)
inactive: CRL-7250 [1] | HEK293 | HaCat [2] | KB-3-1 | NIH3T3 [3] -0.205% | CRL-7250 [4] | HACAT [5] | HEK293T

CCC(C)(OC(C)=O)C(=O)O[C@H]1[C@H](OC(C)=O)C[C@@H]2[C@@](C)([C@@H]3C[C@H]4C=CO[C@H]4O3)[C@H](C)C[C@H](OC(C)=O)[C@@]2(COC(C)=O)[C@@]12CO2 (stereo not given in full)
inactive: CRL-7250 [1] | HEK293 | HaCat [2] | KB-3-1 8.14% | NIH3T3 [3] | CRL-7250 [4] inactive [at 17.4 µM] | HACAT [5] inactive [at 17.4 µM] | HEK293T inactive [at 17.4 µM] | NIH3T3 [6] inactive [at 17.4 µM]

C/C=C(\C)C(=O)OC1CC2C(CC=C3CC(OC4CC(OC)C(OC5CC(OC)C(OC6OC(C)C(OC7OC(CO)C(O)C(O)C7O)C(OC)C6O)C(C)O5)C(C)O4)CCC32C)C2(O)CCC(C(C)=O)C12C (stereo not given)
inactive: CRL-7250 [1] | HEK293 -9.26% | HaCat [2] | KB-3-1 | NIH3T3 [3] -0.91% | CRL-7250 [4] inactive [at 9.27 µM] | HACAT [5] inactive [at 9.27 µM]

Cc1cccc(NC(=O)N[C@@H]2N=C(c3ccccc3)c3ccccc3N(C)C2=O)c1
inactive: CRL-7250 [1] | HEK293 -5.08% | HaCat [2] | KB-3-1 9% | NIH3T3 [3] | CRL-7250 [4] | HACAT [5] | NIH3T3 [6]

CC[C@H]1CN2CC[C@H]1C[C@H]2[C@H](O)c1ccnc2ccc(OC)cc12
inactive: CRL-7250 [1] | HEK293 -14.1% | HaCat [2] | KB-3-1 0.288% | NIH3T3 [3] | CRL-7250 [4] | HACAT [5] | NIH3T3 [6]

CC(CCc1ccc(O)cc1)O[C@@H]1O[C@H](CO[C@H]2OC[C@](O)(CO)[C@H]2O)[C@@H](O)[C@H](O)[C@H]1O (stereo not given in full)
inactive: CRL-7250 [1] | HEK293 | HaCat [2] | KB-3-1 6.77% | NIH3T3 [3] 3.14% | CRL-7250 [4] inactive [at 17.4 µM] | HACAT [5] inactive [at 17.4 µM] | HEK293T inactive [at 17.4 µM]

CCc1c(C(=O)C(N)=O)c2c(OCC(=O)OC)cccc2n1Cc1ccccc1
inactive: CRL-7250 [1] | HEK293 | HaCat [2] -4% | KB-3-1 | NIH3T3 [3] -0.844% | CRL-7250 [4] | HEK293T

Cn1ncnc1COc1nn2c(-c3c(F)cccc3F)nnc2cc1C1CCC1
inactive: CRL-7250 [1] | HEK293 | HaCat [2] | KB-3-1 | NIH3T3 [3] 2.04% | CRL-7250 [4] | HACAT [5] | HEK293T

N#CC(OC1OC(COC2OC(CO)C(O)C(O)C2O)C(O)C(O)C1O)c1ccccc1 (stereo not given)
inactive: CRL-7250 [1] | HEK293 | HaCat [2] | KB-3-1 9.88% | NIH3T3 [3] | CRL-7250 [4] inactive [at 17.4 µM] | HACAT [5] inactive [at 17.4 µM] | HEK293T inactive [at 17.4 µM] | NIH3T3 [6] inactive [at 17.4 µM]

Clc1ccc(OCC2=NCCN2)cc1Cl
inactive: CRL-7250 [1] | HEK293 | HaCat [2] | KB-3-1 6.44% | NIH3T3 [3] | CRL-7250 [4] | HACAT [5] | HEK293T | NIH3T3 [6]

C[C@@]1(C(=O)O)CC[C@]2(C)CC[C@]3(C)C4=CC(=O)c5cc(O)c(O)cc5[C@]4(C)CC[C@@]3(C)[C@@H]2C1
inactive: CRL-7250 [1] | HEK293 -9.77% | HaCat [2] | KB-3-1 | NIH3T3 [3] | CRL-7250 [4] inactive [at 17.4 µM] | HACAT [5] inactive [at 17.4 µM] | NIH3T3 [6] inactive [at 17.4 µM]

COCC1OC(=O)c2coc3c2C1(C)C1=C(C3=O)C2CCC(=O)C2(C)CC1O (stereo not given)
inactive: all assays above

CN[C@H]1[C@H](O)[C@H](O[C@@H]2[C@@H](O)[C@H](O[C@H]3O[C@H]([C@H](C)O)[C@@H](O)[C@H](O)[C@H]3N)[C@@H](N)C[C@H]2N)OC[C@@]1(C)O
inactive: CRL-7250 [1] | HEK293 -1.94% | HaCat [2] | KB-3-1 3.55% | NIH3T3 [3] 4.53% | CRL-7250 [4] | HACAT [5]

O=C(N1CCOCC1)N1CCN(c2ccc(Cl)cc2)CC1
inactive: CRL-7250 [1] | HEK293 -0.253% | HaCat [2] | KB-3-1 6.75% | NIH3T3 [3] | CRL-7250 [4] | HACAT [5] | NIH3T3 [6]

Cc1cc(C(=O)CN2CCCC2)c(C)n1-c1ccc(F)cc1
inactive: CRL-7250 [1] 1.13% and -6.04% | HEK293 -9.04% | HaCat [2] 1.57% and -29% | KB-3-1 2.15% and -9.06% | NIH3T3 [3] 1.34% and -18.5%

COC(=O)[C@@]12C(=O)C(C)C(=O)[C@]1(C)C(C)=C[C@H]1[C@]3(C=O)CC[C@H](OC(C)=O)C(C)(C)[C@H]3CC[C@@]12C (stereo not given in full)
inactive: CRL-7250 [1] | HEK293 | HaCat [2] | KB-3-1 6.62% | NIH3T3 [3] 3.28% | CRL-7250 [4] inactive [at 17.4 µM] | HACAT [5] inactive [at 17.4 µM] | HEK293T inactive [at 17.4 µM]

COC(=O)C1(C)CCC(O)C2(C)c3c(O)cc(C(C)C)cc3C(O)C(OC(C)=O)C12 (stereo not given)
inactive: CRL-7250 [1] | HEK293 | HaCat [2] -12.7% | KB-3-1 | NIH3T3 [3] 0.503% | CRL-7250 [4] inactive [at 17.4 µM] | HEK293T inactive [at 17.4 µM]

C[C@H](NC(=O)Cc1cc(F)cc(F)c1)C(=O)N[C@@H]1N=C(c2ccccc2)c2ccccc2N(C)C1=O
inactive: CRL-7250 [1] | HEK293 -14.2% | HaCat [2] | KB-3-1 4.54% | NIH3T3 [3] -0.0571% | CRL-7250 [4] | HACAT [5]

CC1=C2C(=O)C3[C@@H](CC=C4C[C@@H](O)CC[C@@]43C)[C@@H]2CC[C@]12O[C@@H]1C[C@H](C)CN[C@H]1[C@H]2C (stereo not given in full)
inactive: CRL-7250 [1] | HEK293 -3.9% | HaCat [2] | KB-3-1 | NIH3T3 [3] | CRL-7250 [4] inactive [at 17.4 µM] | HACAT [5] inactive [at 17.4 µM] | NIH3T3 [6] inactive [at 17.4 µM]

COc1cc(CCNCc2ccccc2O)c(OC)cc1C#N
inactive: CRL-7250 [1] | HEK293 2.88% | HaCat [2] | KB-3-1 | NIH3T3 [3] 4.5% | CRL-7250 [4] | HACAT [5]

CC(C)(C)c1cc(C(C)(C)C)c2c(c1)C(O)(C(F)(F)F)C(=O)O2 (stereo not given)
inactive: CRL-7250 [1] | HEK293 1.2% | HaCat [2] | KB-3-1 | NIH3T3 [3] | CRL-7250 [4] | HACAT [5] | NIH3T3 [6]
